Compound activity as filed in PubChem BioAssay.
DRD3 antagonist: antagonists of human D3 dopamine receptor. D3R cells, DiscoveRx beta-arrestin luminescence, antagonist mode; active compounds read low. 360,000 compounds, 2.5% hits. AID 652054. max response, negative = inhibition, %; in the data active = max response below about -50%; inconclusive = no clear call, values can overlap the other calls
Target sequence (P35462 whole entry, looked up): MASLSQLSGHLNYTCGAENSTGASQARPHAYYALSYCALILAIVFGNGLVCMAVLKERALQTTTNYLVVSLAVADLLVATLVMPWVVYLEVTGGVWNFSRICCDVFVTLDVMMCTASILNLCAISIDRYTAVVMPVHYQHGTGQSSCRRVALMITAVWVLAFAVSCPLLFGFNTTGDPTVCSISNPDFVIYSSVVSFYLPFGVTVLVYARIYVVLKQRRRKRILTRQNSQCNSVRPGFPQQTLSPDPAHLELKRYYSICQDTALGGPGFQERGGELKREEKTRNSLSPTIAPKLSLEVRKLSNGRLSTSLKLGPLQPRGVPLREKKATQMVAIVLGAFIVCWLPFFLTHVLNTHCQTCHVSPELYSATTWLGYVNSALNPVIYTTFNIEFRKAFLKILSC
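Cells plated overnight at 1500 cells/well, then exposed to library compounds with dopamine controls for 90 minutes at 37 degrees C. DiscoveRx reagent added for 30–60 minutes at room temperature; luminescence read, quantitative HTS format.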
TDP1 cell CPT: growth inhibition of DT40 Tdp1-/-;hTDP1 cells with camptothecin (screen for TDP1 inhibitors); 420,000 compounds, 12% hits; Potency, µM (top dose mostly 46.2 µM), hits mostly inhibitors; chicken DT40 Tdp1-/-;hTDP1 cells + 20 nM CPT, ATP luminescence, 48 h; also: nearly all actives have a fitted effect of over 55% in size
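Chicken DT40 Tdp1-/- cells stably complemented with human TDP1 were seeded at 400 cells/well in medium containing 20 nM camptothecin, exposed to pin-transferred compounds, and grown at 37 °C for at least 48 hr. Viability was read as ATP luminescence.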
TDP1 cell noCPT: qHTS for Inhibitors of human tyrosyl-DNA phosphodiesterase 1 (TDP1): qHTS in cells in absence of CPT; Potency, µM (doses to about 46.2 µM), hits mostly inhibitors; 420,000 compounds, 15% hits; DT40 Tdp1-/- hTDP1 cells, no CPT, ATP luminescence, 48 h; AID 686978, 2013; also: nearly all actives have a fitted effect of over 55% in size
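Camptothecin absent (DMSO only). Human TDP1-complemented DT40 knockout cells, 400 cells/well, 37 °C for minimum 48 hr; ATP measured via CellTiter-Glo, 30 min dark incubation, luminescence.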
DRD3 agonist: agonists of human D3 dopamine receptor | P35462 | D3R DiscoveRx beta-arrestin cells, luminescence, 90 min | max activation, % | 410,000 compounds, 0.58% hits | AID 652048; in the data active = max activation above about 30%
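Agonist mode: compounds and dopamine controls were applied to plated cells for 90 min at 37 degrees C after an overnight attachment at 1500 cells/well. Luminescent read-out followed 30 - 60 minutes at room temperature with DiscoveRx detection reagent.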
IL-1B inflam inh: inflammasome signaling inhibition, IL-1 beta readout; THP-1 LPS/ATP IL-1B secretion, AlphaLISA, 16 h; active compounds read low; activity change, % at 57.5 µM; 360,000 compounds, 4.7% hits; AID 743279; in the data active = activity change below about -50%; inconclusive = mostly about -30% to -49%
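THP-1 cells pretreated 1 hr with compounds (up to 57.5 uM final), then stimulated with LPS (250 ng/mL final) plus ATP (1.25 mM final); secreted IL-1B measured by AlphaLISA after 16 hr, decreased signal indicating inhibition.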
ClpP mod: qHTS Assay for Activators of ClpP; AID 651965, 2013; Potency, µM (titrated, usually from 57.5 µM); ATP-dependent Clp protease proteolytic subunit (Bacillus subtilis (strain 168)), P80244; purified B. subtilis ClpP, FRET peptide cleavage, 20 min; 340,000 compounds, 1.9% hits; active = well fitted falling curve with a large enough effect; inconclusive = small, poorly fitted or top-dose-only effect; inactive = no such curve, though single readings can be large or run the other way; also: the source files actives as falling curves though it sought activators and does not explain the sign; nearly all actives have a fitted effect of over 65% in size
Target sequence (P80244 whole entry, looked up): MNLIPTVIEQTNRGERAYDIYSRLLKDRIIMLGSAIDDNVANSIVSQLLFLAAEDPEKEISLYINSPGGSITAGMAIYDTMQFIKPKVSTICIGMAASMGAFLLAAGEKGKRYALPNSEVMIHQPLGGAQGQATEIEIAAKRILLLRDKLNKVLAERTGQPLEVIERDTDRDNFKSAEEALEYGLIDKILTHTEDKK
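FRET quenching reversal measured ClpP activation: 10 microg/mL B. subtilis ClpP at pH 8 with the FRET-FV decapeptide, read at 430 nm after 320 nm excitation. The 20-min minus 0-min signal was scaled between DMSO/no-enzyme wells and ADEP (5.8 microM final).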
A number is an active result. A selection: hits, their analogues and other compounds. The true share with any hit is near 21%. Unless noted, calls follow the shape of the dose curve; as a rule, active = well fitted inhibition curve with a large enough effect; inconclusive = small, poorly fitted or top-dose-only effect; inactive = flat fitted curve, though single readings scatter.

For COc1ccc(NC(=O)C2(C)CCN2C(=O)c2ccccc2CCc2ccccc2)cc1OC (centres undefined) the results were DRD3 antagonist inactive, TDP1 cell CPT 14.6µM, TDP1 cell noCPT 9.2µM, DRD3 agonist inactive, IL-1B inflam inh inactive and ClpP mod inactive.
For O=C(CCC(=O)N/N=C/c1cc(Cl)cc(Cl)c1O)NCc1ccccc1 the results were DRD3 antagonist -53.7, TDP1 cell CPT inconclusive, TDP1 cell noCPT 23.1µM, DRD3 agonist inactive and IL-1B inflam inh inactive.
Screening CCCCOC(=O)CSc1nnc(-c2cc(OC)c(OC)c(OC)c2)o1 returned DRD3 antagonist inactive, TDP1 cell CPT inactive, TDP1 cell noCPT inactive, DRD3 agonist inactive, IL-1B inflam inh inactive and ClpP mod inactive.
Screening Cc1nn(CCC(=O)Nc2cccc(C#N)c2)c(C)c1S(=O)(=O)N1CCCCC1 returned DRD3 antagonist inactive, TDP1 cell CPT inconclusive, TDP1 cell noCPT inconclusive, DRD3 agonist inactive, IL-1B inflam inh inactive and ClpP mod inactive.
Screening CCOc1ccc(NC(=O)C(CC)n2nc(-c3ccc(C)c(C)c3)ccc2=O)cc1 (centres undefined) returned TDP1 cell CPT inconclusive, TDP1 cell noCPT inconclusive, DRD3 agonist inactive and ClpP mod inactive.
Screening Cc1ccc(OCCCCn2c(CO)nc3ccccc32)cc1 returned DRD3 antagonist inactive, TDP1 cell CPT 23µM, TDP1 cell noCPT inconclusive, DRD3 agonist inactive, IL-1B inflam inh -52 and ClpP mod inactive.
`COc1ccc(N2CCN(C(=O)c3ccc(N(C)S(=O)(=O)c4ccc(OC)cc4)cc3)CC2)cc1` gave DRD3 antagonist inactive, TDP1 cell CPT inconclusive, TDP1 cell noCPT 16µM, DRD3 agonist inactive and IL-1B inflam inh inconclusive.
Screening Oc1ccccc1/C=N/NC(=S)NC1CC2CC1C1C=CCC21 (centres undefined) returned DRD3 antagonist inactive, TDP1 cell CPT 3.66µM, TDP1 cell noCPT 4.11µM, DRD3 agonist inactive, IL-1B inflam inh inconclusive and ClpP mod inactive.
For O=C(CN1C(=O)NC2(CCCC2)C1=O)NCCc1ccc(Cl)cc1Cl the results were DRD3 antagonist inactive, TDP1 cell CPT inactive, TDP1 cell noCPT inactive, DRD3 agonist inactive, IL-1B inflam inh inactive and ClpP mod inactive.
`N#Cc1ccc(-c2nc3c4ccccc4ccn3c2Cc2cccc(Cl)c2)cc1` gave DRD3 antagonist inactive, TDP1 cell CPT 16µM, TDP1 cell noCPT 18µM, DRD3 agonist inactive, IL-1B inflam inh inactive and ClpP mod inactive.
For CCN(CC(=O)Nc1ccccc1C(=O)OC)S(=O)(=O)c1ccccc1 the results were DRD3 antagonist inconclusive, TDP1 cell CPT 23.1µM, TDP1 cell noCPT inconclusive, DRD3 agonist inactive, IL-1B inflam inh inactive and ClpP mod inactive.
`C=CC[C@@H](Cc1ccc(F)cc1)C(=O)OC[C@H]1CCCN1C(=O)[C@H](CC=C)CC(=O)N[C@H](CO)Cc1ccccc1` gave DRD3 antagonist inactive, TDP1 cell CPT 20.6µM, TDP1 cell noCPT inconclusive, DRD3 agonist inactive, IL-1B inflam inh inactive and ClpP mod inactive.
COc1ccc(-c2cc3ccc(O)c(CN4CCCC4)c3oc2=O)cc1 was read as TDP1 cell CPT inactive, TDP1 cell noCPT inactive, DRD3 agonist inactive and ClpP mod inactive.
`N#Cc1c(N2CCCC2)nc(N)c2c(N)nc(N3CCCC3)cc12` gave DRD3 antagonist inconclusive, TDP1 cell CPT inconclusive, TDP1 cell noCPT 18µM, DRD3 agonist inactive, IL-1B inflam inh inconclusive and ClpP mod 7.9µM.
Screening NC(=S)N/N=C/c1ccc2ccccc2c1 returned DRD3 antagonist inconclusive, TDP1 cell CPT 23µM, TDP1 cell noCPT 23µM, DRD3 agonist inactive, IL-1B inflam inh inactive and ClpP mod inactive.
Screening O=C(Nc1ccccc1-c1ccccc1)NC1CC2CCCC(C1)N2Cc1ccc(F)cc1 (centres undefined) returned DRD3 antagonist -101, TDP1 cell CPT 21µM, TDP1 cell noCPT 23µM, DRD3 agonist inactive and IL-1B inflam inh -61.
Screening Cc1c(CNC2CCCCCC2)c(C(=O)O)c(C)n1Cc1ccc(F)cc1Cl returned TDP1 cell CPT inconclusive, TDP1 cell noCPT inconclusive, DRD3 agonist inactive and ClpP mod inactive.
Screening CSc1cccc(NC(=O)C2CCCN(c3ncnc4c3nc3n4CCCCC3)C2)c1 (centres undefined) returned DRD3 antagonist inactive, TDP1 cell CPT inconclusive, TDP1 cell noCPT 15µM, DRD3 agonist inactive, IL-1B inflam inh inactive and ClpP mod inactive.
Screening Cc1ccc(OCCCn2c(=O)sc3ccccc32)cc1 returned DRD3 antagonist inactive, TDP1 cell CPT inactive, TDP1 cell noCPT inactive, DRD3 agonist inactive, IL-1B inflam inh inactive and ClpP mod inactive.
Screening COc1ccc(NC(=O)c2ccco2)cc1NC(=O)c1cc(Cl)ccc1OC returned TDP1 cell CPT inactive, TDP1 cell noCPT inactive, DRD3 agonist inactive and ClpP mod inactive.
Screening O=C(COc1ccccc1)N=C1SC2CS(=O)(=O)CC2N1c1cccc(F)c1 (centres undefined) returned DRD3 antagonist inactive, TDP1 cell CPT inactive, TDP1 cell noCPT inactive, DRD3 agonist inactive, IL-1B inflam inh inactive and ClpP mod inactive.
`NC(=S)N/N=C/c1ccc(/C=N/NC(N)=S)cc1` gave DRD3 antagonist inactive, TDP1 cell CPT inconclusive, TDP1 cell noCPT inactive, DRD3 agonist inactive, IL-1B inflam inh inactive and ClpP mod inactive.
For Cc1cccnc1Sc1c([N+](=O)[O-])ncn1C the results were DRD3 antagonist inactive, TDP1 cell CPT inactive, TDP1 cell noCPT inactive, DRD3 agonist inactive, IL-1B inflam inh inactive and ClpP mod inactive.
CC1CN(C2CCCCC2)C(=S)NC1=O (centres undefined) was read as DRD3 antagonist inactive, TDP1 cell CPT inactive, TDP1 cell noCPT inactive, DRD3 agonist inactive and IL-1B inflam inh inactive.
`Cc1ccc2c(=O)cc(C(=O)Nc3ccc(S(=O)(=O)N4CCCCC4)cc3)oc2c1` gave TDP1 cell CPT inactive, TDP1 cell noCPT inactive, DRD3 agonist inactive and ClpP mod inactive.
Screening O=C1NC[C@@H](c2ccccc2)OC(=O)[C@@H](Cc2ccc(F)cc2)CC/C=C/C[C@H]1CC(=O)N(CCO)Cc1ccccc1 returned DRD3 antagonist inactive, TDP1 cell CPT 13µM, TDP1 cell noCPT 18µM, DRD3 agonist inactive, IL-1B inflam inh inconclusive and ClpP mod inactive.
